{
  "source": "PubChem BioAssay (EPA / NIEHS)",
  "key": {"[1]": {"molecular_target": "Serine/threonine-protein phosphatase PP1-alpha catalytic subunit (Homo sapiens) (UniProt P62136)", "sequence (P62136 whole entry, looked up)": "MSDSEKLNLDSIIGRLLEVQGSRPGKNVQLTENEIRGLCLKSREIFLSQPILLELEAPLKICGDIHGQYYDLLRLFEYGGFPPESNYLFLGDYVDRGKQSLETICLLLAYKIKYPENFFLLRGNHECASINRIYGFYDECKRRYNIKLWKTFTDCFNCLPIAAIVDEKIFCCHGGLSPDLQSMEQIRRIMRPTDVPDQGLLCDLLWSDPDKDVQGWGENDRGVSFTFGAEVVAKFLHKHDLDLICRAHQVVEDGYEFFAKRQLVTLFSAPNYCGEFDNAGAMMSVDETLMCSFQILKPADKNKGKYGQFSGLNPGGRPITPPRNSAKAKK", "experiment": "NVS_ENZ_hPPP1CA: NovaScreen (NVS) Enzymatic Assay for human Protein Phosphatase 1 Aatalytic subunit Alpha (PPP1CA) (AID 2283200)", "outline": "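Recombinant enzyme activity read by fluorescence with electrophoretic mobility shift separating substrate from product, 1.33 h after dosing; loss of signal vs DMSO baseline. Primary screen in duplicate at 25 uM; actives retested in concentration-response up to 50 uM.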"}, "[2]": {"molecular_target": "human Protein Tyrosine Phosphatase Non-receptor Type 1 (PTPN1), PTPN1 (gene 5770) (UniProt P18031)", "sequence (P18031 whole entry, looked up)": "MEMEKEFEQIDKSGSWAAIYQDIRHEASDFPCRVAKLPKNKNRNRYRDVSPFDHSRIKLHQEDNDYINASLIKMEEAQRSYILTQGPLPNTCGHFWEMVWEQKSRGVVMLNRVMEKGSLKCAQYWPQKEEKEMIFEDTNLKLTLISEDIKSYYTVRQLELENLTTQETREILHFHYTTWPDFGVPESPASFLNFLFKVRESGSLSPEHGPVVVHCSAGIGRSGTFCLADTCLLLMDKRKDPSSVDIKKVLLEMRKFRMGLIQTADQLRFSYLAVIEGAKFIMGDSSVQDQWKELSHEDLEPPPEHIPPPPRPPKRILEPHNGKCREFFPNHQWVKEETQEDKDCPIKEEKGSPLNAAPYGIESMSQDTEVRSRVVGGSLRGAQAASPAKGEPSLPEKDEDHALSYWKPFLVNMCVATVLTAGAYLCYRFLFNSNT", "experiment": "NVS_ENZ_hPTPN1: NovaScreen (NVS) Enzymatic Assay for human Protein Tyrosine Phosphatase Non-receptor Type 1 (PTPN1) (AID 2283201)", "outline": "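Cell-free fluorogenic-substrate activity assay on recombinant enzyme, read 1.33 h after dosing by fluorescence and electrophoretic mobility shift; loss of signal vs DMSO baseline. Primary screen in duplicate at 25 uM, hits then run in concentration-response up to 50 uM.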"}, "[3]": {"molecular_target": "Tyrosine-protein phosphatase non-receptor type 11 (Homo sapiens) (UniProt Q06124)", "sequence (Q06124 whole entry, looked up)": "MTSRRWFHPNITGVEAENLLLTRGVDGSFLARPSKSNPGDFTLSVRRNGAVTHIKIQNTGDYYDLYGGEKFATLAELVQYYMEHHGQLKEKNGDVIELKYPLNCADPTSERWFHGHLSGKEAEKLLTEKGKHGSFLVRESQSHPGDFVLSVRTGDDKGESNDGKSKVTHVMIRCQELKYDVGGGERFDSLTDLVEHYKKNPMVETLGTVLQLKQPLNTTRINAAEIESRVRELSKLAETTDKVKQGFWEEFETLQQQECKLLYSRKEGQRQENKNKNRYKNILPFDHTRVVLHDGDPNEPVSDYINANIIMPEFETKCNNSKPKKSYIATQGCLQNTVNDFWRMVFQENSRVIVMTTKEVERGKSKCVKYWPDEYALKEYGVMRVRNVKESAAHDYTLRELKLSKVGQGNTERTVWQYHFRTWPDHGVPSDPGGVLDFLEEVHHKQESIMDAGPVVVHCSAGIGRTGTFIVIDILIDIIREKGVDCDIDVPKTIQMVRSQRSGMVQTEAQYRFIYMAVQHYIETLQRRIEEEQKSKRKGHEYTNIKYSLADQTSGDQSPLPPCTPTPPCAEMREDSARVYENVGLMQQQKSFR", "experiment": "NVS_ENZ_hPTPN11: NovaScreen (NVS) Enzymatic Assay for human Protein Tyrosine Phosphatase Non-receptor Type 11 (PTPN11) (AID 2283202)", "outline": "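Recombinant human PTPN11 activity on a fluorescent substrate, with substrate/product separated by electrophoretic mobility shift; read 0.5 h after dosing, loss of signal vs DMSO. Duplicate 25 uM screen, then concentration-response up to 50 uM.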"}, "[4]": {"molecular_target": "Tyrosine-protein phosphatase non-receptor type 12 (Homo sapiens) (UniProt Q05209)", "sequence (Q05209 whole entry, looked up)": "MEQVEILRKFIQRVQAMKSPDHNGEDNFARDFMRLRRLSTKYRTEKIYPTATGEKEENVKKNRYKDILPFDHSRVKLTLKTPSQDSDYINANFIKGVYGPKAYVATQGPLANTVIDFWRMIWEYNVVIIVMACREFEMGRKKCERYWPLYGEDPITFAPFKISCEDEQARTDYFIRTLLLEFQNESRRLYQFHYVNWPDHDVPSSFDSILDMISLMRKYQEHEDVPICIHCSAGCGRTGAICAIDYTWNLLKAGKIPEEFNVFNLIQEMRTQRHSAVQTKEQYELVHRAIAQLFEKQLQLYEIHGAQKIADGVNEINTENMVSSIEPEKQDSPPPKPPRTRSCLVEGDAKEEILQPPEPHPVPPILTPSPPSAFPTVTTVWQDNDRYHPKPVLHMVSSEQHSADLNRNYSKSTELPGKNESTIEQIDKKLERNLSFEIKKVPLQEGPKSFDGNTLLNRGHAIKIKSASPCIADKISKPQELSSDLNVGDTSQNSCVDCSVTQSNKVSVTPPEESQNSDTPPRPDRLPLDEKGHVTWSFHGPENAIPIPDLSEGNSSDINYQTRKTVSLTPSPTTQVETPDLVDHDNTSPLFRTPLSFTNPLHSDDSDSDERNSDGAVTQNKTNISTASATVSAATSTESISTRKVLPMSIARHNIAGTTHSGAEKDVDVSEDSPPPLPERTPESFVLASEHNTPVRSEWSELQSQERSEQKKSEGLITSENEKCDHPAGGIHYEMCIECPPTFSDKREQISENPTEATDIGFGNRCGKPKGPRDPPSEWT", "experiment": "NVS_ENZ_hPTPN12: NovaScreen (NVS) Enzymatic Assay for human Protein Tyrosine Phosphatase Non-receptor Type 12 (PTPN12) (AID 2283204)", "outline": "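Single-concentration duplicates (25 uM) preceded singleton concentration-response up to 50 uM for chemicals passing threshold. Cell-free recombinant PTPN12 activity was read 1.33 h after dosing via fluorescence after mobility-shift separation; loss of signal versus DMSO.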"}, "[5]": {"molecular_target": "Tyrosine-protein phosphatase non-receptor type 13 (Homo sapiens) (UniProt Q12923)", "experiment": "NVS_ENZ_hPTPN13: NovaScreen (NVS) Enzymatic Assay for human Protein Tyrosine Phosphatase Non-receptor Type 13 (PTPN13) (AID 2283205)", "outline": "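Cell-free assay of recombinant human PTPN13 with a fluorescent substrate, product separated by electrophoretic mobility shift and read 0.5 h after dosing. Primary screen at 25 uM in duplicate, then concentration-response up to 50 uM. Loss of signal fitted against DMSO.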"}, "[6]": {"molecular_target": "Tyrosine-protein phosphatase non-receptor type 14 (Homo sapiens) (UniProt Q15678)", "sequence (Q15678 whole entry, looked up)": "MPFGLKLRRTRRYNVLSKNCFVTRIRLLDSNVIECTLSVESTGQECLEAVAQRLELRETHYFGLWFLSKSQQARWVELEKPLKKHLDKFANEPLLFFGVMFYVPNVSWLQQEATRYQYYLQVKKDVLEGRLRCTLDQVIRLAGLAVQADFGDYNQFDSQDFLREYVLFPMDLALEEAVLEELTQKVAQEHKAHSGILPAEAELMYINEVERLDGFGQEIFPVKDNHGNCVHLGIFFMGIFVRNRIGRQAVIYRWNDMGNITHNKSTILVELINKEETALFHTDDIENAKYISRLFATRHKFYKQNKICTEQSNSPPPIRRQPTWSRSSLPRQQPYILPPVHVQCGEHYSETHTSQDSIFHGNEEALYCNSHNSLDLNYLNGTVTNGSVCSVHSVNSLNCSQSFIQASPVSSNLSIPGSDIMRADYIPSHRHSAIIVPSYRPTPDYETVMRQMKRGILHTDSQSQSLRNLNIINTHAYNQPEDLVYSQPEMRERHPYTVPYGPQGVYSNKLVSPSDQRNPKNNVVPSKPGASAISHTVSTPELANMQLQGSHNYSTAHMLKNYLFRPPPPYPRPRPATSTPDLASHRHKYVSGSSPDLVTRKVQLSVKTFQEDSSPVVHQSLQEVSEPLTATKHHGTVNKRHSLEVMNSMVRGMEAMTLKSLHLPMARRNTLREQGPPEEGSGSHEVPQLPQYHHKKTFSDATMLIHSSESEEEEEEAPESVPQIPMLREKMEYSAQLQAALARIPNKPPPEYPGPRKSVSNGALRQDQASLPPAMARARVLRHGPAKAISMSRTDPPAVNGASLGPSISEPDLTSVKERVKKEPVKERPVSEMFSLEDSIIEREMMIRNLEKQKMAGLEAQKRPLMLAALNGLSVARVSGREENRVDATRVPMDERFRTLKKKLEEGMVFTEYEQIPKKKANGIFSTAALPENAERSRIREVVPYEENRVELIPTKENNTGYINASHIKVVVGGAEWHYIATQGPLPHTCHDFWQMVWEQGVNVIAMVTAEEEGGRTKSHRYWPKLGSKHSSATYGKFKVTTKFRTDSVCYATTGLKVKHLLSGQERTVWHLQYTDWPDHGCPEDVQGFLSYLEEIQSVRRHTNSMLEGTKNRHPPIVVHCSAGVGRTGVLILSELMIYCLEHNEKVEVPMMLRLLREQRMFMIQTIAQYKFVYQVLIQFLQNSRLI", "experiment": "NVS_ENZ_hPTPN14: NovaScreen (NVS) Enzymatic Assay for human Protein Tyrosine Phosphatase Non-receptor Type 14 (PTPN14) (AID 2283206)", "outline": "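Cell-free recombinant human PTPN14 with fluorescent substrate, read 0.5 h after dosing by fluorescence and electrophoretic mobility shift separating substrate from product. Primary screen at 25 uM in duplicate; hits run to 50 uM maximum; loss of signal versus DMSO.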"}, "[7]": {"molecular_target": "human Protein Tyrosine Phosphatase Non-receptor Type 4 (PTPN4), PTPN4 (gene 5775) (UniProt P29074)", "sequence (P29074 whole entry, looked up)": "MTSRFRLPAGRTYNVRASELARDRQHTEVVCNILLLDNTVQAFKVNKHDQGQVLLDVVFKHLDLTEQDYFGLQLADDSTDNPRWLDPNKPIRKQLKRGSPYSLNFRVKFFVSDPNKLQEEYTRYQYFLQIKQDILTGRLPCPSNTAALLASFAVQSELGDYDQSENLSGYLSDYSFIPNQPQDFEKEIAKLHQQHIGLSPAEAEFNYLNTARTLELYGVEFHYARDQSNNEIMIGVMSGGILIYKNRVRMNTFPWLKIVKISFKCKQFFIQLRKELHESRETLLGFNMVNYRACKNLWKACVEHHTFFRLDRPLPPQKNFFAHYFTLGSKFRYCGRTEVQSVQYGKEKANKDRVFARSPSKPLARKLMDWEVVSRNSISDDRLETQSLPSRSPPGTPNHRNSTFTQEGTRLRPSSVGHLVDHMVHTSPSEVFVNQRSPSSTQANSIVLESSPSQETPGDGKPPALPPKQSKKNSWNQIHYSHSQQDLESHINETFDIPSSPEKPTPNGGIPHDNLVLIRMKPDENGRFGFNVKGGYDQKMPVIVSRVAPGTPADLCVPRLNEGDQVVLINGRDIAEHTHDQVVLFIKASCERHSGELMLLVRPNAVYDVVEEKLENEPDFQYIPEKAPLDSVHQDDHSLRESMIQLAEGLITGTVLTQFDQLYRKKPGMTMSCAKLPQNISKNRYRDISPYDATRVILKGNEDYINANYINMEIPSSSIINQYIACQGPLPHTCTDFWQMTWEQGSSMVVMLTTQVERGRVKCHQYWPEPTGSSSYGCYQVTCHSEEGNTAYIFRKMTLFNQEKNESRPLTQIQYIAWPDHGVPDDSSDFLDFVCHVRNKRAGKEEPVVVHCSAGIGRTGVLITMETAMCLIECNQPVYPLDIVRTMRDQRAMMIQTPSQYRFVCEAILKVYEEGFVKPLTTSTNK", "experiment": "NVS_ENZ_hPTPN4: NovaScreen (NVS) Enzymatic Assay for human Protein Tyrosine Phosphatase Non-receptor Type 4 (PTPN4) (AID 2283208)", "outline": "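Cell-free assay of PTPN4 expressed in Sf9 cells, using a fluorescent substrate with product separated by mobility shift; read 1.33 h after dosing. Single-point screen at 25 uM, then concentration-response up to 50 uM. Loss of signal relative to DMSO.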"}},
  "note": "Inconclusive results are not listed. Active and inactive are the calls of the source. How the source made its calls: active means hit-call score of the fitted dose curve at least 0.9, where 1 is the maximum; inconclusive means response in the unintended direction; inactive means score below 0.9.",
  "data": [
    {"smiles": "CC(=O)Nc1ccc(O)cc1", "values": [
      {"measurement": "outcome", "setting": "[1]", "value": "inactive"}
    ]},
    {"smiles": "CCCCCCCCCCCCOS(=O)(=O)O", "values": [
      {"measurement": "AC50", "setting": "[2]", "value": "22.7 µM (active)"},
      {"measurement": "AC50", "setting": "[3]", "value": "38.4 µM (active)"},
      {"measurement": "AC50", "setting": "[4]", "value": "11.9 µM (active)"},
      {"measurement": "AC50", "setting": "[5]", "value": "46.3 µM (active)"},
      {"measurement": "outcome", "setting": "[6]", "value": "inactive"},
      {"measurement": "AC50", "setting": "[7]", "value": "10.7 µM (active)"}
    ]},
    {"smiles": "CCCCCC(C)OC(=O)COc1ccc(Cl)c2cccnc12", "note": "(stereo not drawn)", "values": [
      {"measurement": "outcome", "setting": "[4]", "value": "inactive"}
    ]}
  ]
}
